7 compounds from PubChem BioAssay (NCI) can be followed below.

Molecules are shown by their SMILES. About 83,000 compounds went through this panel and 20% of them were active in at least one assay; those are over-represented in the sample as a whole.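 How to read the values: 0–100, growth inhibition (40 = 60% inhibited); 0, no net growth; -100 to 0, cell death (-40 = 40% of starting cells died; -100 = all dead).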 Unmarked numbers belong to inactive results. Active and inactive are the calls of the source. The calls were made as follows: active = growth percent below 10; inactive = the rest.

Among the test systems are NCI-H23 lung; NCI-H226 lung; HOP-62 NSCLC; NCI-H460 lung; HOP-92 NSCLC; A549/ATCC NSCLC; 786-0 renal; COLO 205 colon; DU-145 prostate; K-562 leukemia; MALME-3M melanoma; MDA-MB-231 breast; RXF 393 renal; SF-268 CNS; SF-295 CNS; SF-539 CNS; UACC-257 melanoma; M14 melanoma; NCI-H522 lung.
Holding throughout (assay): NCI-60 one-dose screen, 48 h (100 = growth as untreated, 0 = no growth, -100 = all killed)
Details in all cases: 10 µM unless noted

For `CCCCSC1=C(Cl)CN(c2ccc(Cl)cc2)C1=O`, the growth in the test with NCI-H23 lung is 102%; in the test with NCI-H226 lung, 96.1%; in the test on HOP-62 NSCLC, 106%; with NCI-H460 lung, 93.4%; in the test with HOP-92 NSCLC, 96.6%; in the test on A549/ATCC NSCLC it was 102%. The growth with 786-0 renal was 99.2%; with COLO 205 colon, 125%; with DU-145 prostate, 106%; in the test with K-562 leukemia, 82.6%; in the test on MALME-3M melanoma it was 103%; in the test on MDA-MB-231 breast, 104%. In addition, the growth with RXF 393 renal is 109%; with SF-268 CNS, 105%; in the test with SF-295 CNS, 93%; in the test with SF-539 CNS, 85.2%; in the test with UACC-257 melanoma, 107%; with M14 melanoma, 96.5%.

As for `O=C(CSc1nnc(-c2ccc(Cl)cc2)n1-c1ccccc1)Nc1cccc(F)c1`, the growth in the test with NCI-H23 lung is 23.6%; with NCI-H226 lung, 20.9%; in the test with HOP-62 NSCLC it was 50.3%; in the test with NCI-H460 lung, 17.4%; in the test with HOP-92 NSCLC, 57.8%; in the test with NCI-H522 lung, 52.2%. Moreover, the growth in the test on A549/ATCC NSCLC is 2.72% (active); in the test with 786-0 renal it was 0.989% (active); with COLO 205 colon it was 80.1%; in the test with DU-145 prostate it was 58.1%; in the test with K-562 leukemia, 48%; in the test with MALME-3M melanoma, 52.7%. Besides, the growth was 27% in the test on MDA-MB-231 breast; 25.6% in the test on RXF 393 renal; 56.2% in the test with SF-268 CNS; 9.38% (active) with SF-295 CNS; -1.04% (active) with SF-539 CNS; 85.9% in the test on UACC-257 melanoma. Besides, the growth with M14 melanoma was 62.9%.

Regarding `O=C1Nc2cc(Cl)ccc2/C1=C\c1ccc(OCc2ccccc2)cc1`, the growth is 94.3% in the test on NCI-H23 lung; 92.9% in the test on NCI-H226 lung; 96.2% in the test with HOP-62 NSCLC; 104% in the test with NCI-H460 lung; 109% with HOP-92 NSCLC; 99.8% in the test on NCI-H522 lung. Besides, the growth in the test on A549/ATCC NSCLC is 105%; in the test with 786-0 renal it was 105%; in the test with COLO 205 colon, 110%; with DU-145 prostate, 101%; with K-562 leukemia it was 93.1%; in the test on MALME-3M melanoma, 115%. Besides, the growth in the test on MDA-MB-231 breast is 104%; in the test with RXF 393 renal it was 114%; in the test on SF-268 CNS, 94.5%; with SF-295 CNS, 115%; in the test on SF-539 CNS, 94.5%; in the test on UACC-257 melanoma it was 116%. Further, the growth in the test with M14 melanoma is 96.2%.

On to `CC1=C(C)C(=O)C(Nc2cccc(C(=O)OC(C)(C)C)c2)=C(Cl)C1=O`, for which the growth in the test on NCI-H23 lung is 92.4%; with NCI-H226 lung, 91.3%; in the test on HOP-62 NSCLC, 103%; with NCI-H460 lung, 99.8%; with HOP-92 NSCLC it was 56.4%; in the test on NCI-H522 lung, 81.7%. The growth in the test on A549/ATCC NSCLC is 90.4%; in the test with 786-0 renal, 96.5%; in the test with COLO 205 colon, 118%; in the test with DU-145 prostate, 103%; in the test with K-562 leukemia it was 21.6%; with MALME-3M melanoma, 94.4%. Further, the growth was 48.9% in the test with MDA-MB-231 breast; 103% in the test with RXF 393 renal; 92% in the test on SF-268 CNS; 105% with SF-295 CNS; 96.6% in the test on SF-539 CNS; 91.4% in the test with UACC-257 melanoma. Also, the growth in the test on M14 melanoma is 83.3%.

Turning to `NS(=O)(=O)c1ccc(Nc2nc(Nc3ccccc3)nc(N3N=C(c4ccc(Cl)cc4)CC3c3ccc(Cl)cc3)n2)cc1` (configuration not stated), the growth in the test with NCI-H23 lung was 54.8%; in the test on NCI-H226 lung, 55.1%; with HOP-62 NSCLC, 75.8%; in the test with NCI-H460 lung, 20.1%; in the test on HOP-92 NSCLC, 75%; with NCI-H522 lung, 83.6%. Besides, the growth was 66.7% in the test on A549/ATCC NSCLC; 65.8% with 786-0 renal; 8.73% (active) with COLO 205 colon; 50.4% with DU-145 prostate; 32.5% in the test on K-562 leukemia; 42.5% with MALME-3M melanoma. Further, the growth was 54.3% in the test with MDA-MB-231 breast; -3.26% (active) in the test with RXF 393 renal; 59.4% with SF-268 CNS; 56.7% in the test on SF-295 CNS; 58% in the test on SF-539 CNS; 65.8% in the test on UACC-257 melanoma. Also, the growth in the test with M14 melanoma is 34.6%.

Turning to `CC(C)(C)c1cc(NC(=O)Nc2ccc(-c3cn4c5c(sc4n3)CCc3cn(CCCN4CCCCC4)cc3-5)cc2)no1`, the growth is -84.2% (active) with NCI-H23 lung; 92.6% in the test on NCI-H226 lung; -50.3% (active) in the test on HOP-62 NSCLC; -69.1% (active) in the test on NCI-H460 lung; 75.4% with HOP-92 NSCLC; -55.3% (active) with NCI-H522 lung. Also, the growth in the test on A549/ATCC NSCLC is -79.6% (active); with 786-0 renal, -98.1% (active); in the test with COLO 205 colon, 5.79% (active); in the test with DU-145 prostate it was -96.4% (active); in the test with K-562 leukemia, 3.01% (active); in the test on MALME-3M melanoma, -79.1% (active). Also, the growth in the test with MDA-MB-231 breast is -77.3% (active); in the test with RXF 393 renal, -71.6% (active); with SF-268 CNS it was -58.2% (active); in the test on SF-295 CNS, -53.6% (active); with SF-539 CNS, -92.1% (active); with UACC-257 melanoma, 51.3%. Besides, in the test on M14 melanoma, the growth was -93.6% (active).

With `O=C1[C@@H]2Cc3c([nH]c4ccccc34)[C@H](c3ccc(Br)cc3)N2C(=O)CN1C1CCN(Cc2c(Cl)cccc2Cl)CC1`, the growth with NCI-H23 lung is 91.7%; in the test on NCI-H226 lung, 85.8%; with HOP-62 NSCLC, 91.9%; in the test on NCI-H460 lung, 97.5%; in the test with HOP-92 NSCLC, 94.1%; with NCI-H522 lung, 91.7%. Also, the growth in the test on A549/ATCC NSCLC was 93%; with 786-0 renal it was 99.8%; with COLO 205 colon it was 105%; in the test with DU-145 prostate it was 96.3%; in the test with K-562 leukemia, 74.2%; in the test with MALME-3M melanoma, 107%. Besides, the growth was 89% in the test on MDA-MB-231 breast; 120% with RXF 393 renal; 81.3% in the test with SF-268 CNS; 100% with SF-295 CNS; 105% with SF-539 CNS; 102% in the test with UACC-257 melanoma. For the same compound, the growth in the test on M14 melanoma was 92.8%.
